# VP16 counter: inhibits Gal4-VP16 luciferase reporter, ROR gamma counter-screen. AID 2546. Potency, µM (top dose mostly 53.6 µM), most hits filed as inhibitors. 310,000 compounds, 3.5% hits. Drosophila S2 Gal4-VP16 UAS-luciferase, luminescence, 20 h;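 further: Gal4-VP16 expression switched on by copper sulfate through the metallothionein promoter; nearly all actives have a fitted effect of over 50% in size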
# Tau ThT inhib: inhibitors of human tau fibril formation, thioflavin T binding; P10636; recombinant tau K18 P301L, heparin-induced fibrillization, ThT fluorescence; Potency, µM (top dose mostly 57.4 µM), hits mostly inhibitors; 270,000 compounds, 2.1% hits; further: nearly all actives have a fitted effect of over 55% in size
# Target sequence (P10636 561-689 P618L limits assumed): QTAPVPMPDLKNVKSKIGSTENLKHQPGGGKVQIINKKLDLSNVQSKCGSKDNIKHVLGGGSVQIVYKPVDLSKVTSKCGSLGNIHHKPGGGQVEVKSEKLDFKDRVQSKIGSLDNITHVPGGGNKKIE
#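 ThT emission at 510 nm, taken 1 hr after adding 30 uM dye, quantifies aggregates formed when 20 uM heparin acts on human tau K18 P301L for 6 hr at 37 C.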
# RORgamma inh: ROR gamma (mouse) transcription inhibition. P51450. Drosophila S2 Gal4-RORgamma UAS-luciferase reporter, 20 h. Potency, µM (top dose mostly 53.6 µM), actives largely listed as inhibitors. 310,000 compounds, 5.4% hits; further: nearly all actives have a fitted effect of over 60% in size
# Target sequence (P51450 whole entry, looked up, the tested form may be a part): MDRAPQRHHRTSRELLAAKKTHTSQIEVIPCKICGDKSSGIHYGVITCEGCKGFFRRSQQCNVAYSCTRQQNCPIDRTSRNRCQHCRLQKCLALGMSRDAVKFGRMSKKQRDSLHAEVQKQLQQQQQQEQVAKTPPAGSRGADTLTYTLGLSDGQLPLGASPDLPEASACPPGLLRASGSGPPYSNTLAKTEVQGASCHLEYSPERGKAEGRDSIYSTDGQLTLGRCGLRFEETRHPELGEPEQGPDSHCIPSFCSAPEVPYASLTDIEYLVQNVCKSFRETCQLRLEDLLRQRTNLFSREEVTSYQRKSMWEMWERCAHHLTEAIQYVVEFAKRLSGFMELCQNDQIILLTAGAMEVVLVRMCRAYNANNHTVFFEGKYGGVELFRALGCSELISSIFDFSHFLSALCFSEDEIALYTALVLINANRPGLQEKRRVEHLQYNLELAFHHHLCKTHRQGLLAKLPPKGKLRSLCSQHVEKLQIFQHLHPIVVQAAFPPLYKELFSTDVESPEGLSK
#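 Stable Schneider cell line, Gal4 DNA-binding domain fused to ROR gamma, UAS-luciferase. Cmpd 1 hr RT → CuSO4 700 uM final → 20 hr RT → luciferase reagent 10 min → luminescence.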
# Tau fluor counter: counter-screen for tau fibril formation inhibitors; Potency, µM (doses to about 57.7 µM); tau K18 P301L Alexa594 fluorescence, heparin fibrillization; AID 1463; 280,000 compounds, 0.93% hits; further: nearly all actives have a fitted effect of over 55% in size
#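 Human tau K18 P301L (15 uM unlabeled, 0.24 uM Alexa 594-labeled) in 100 mM sodium acetate pH 7 with 20 uM heparin, 6 hr at 37 C. ThT 30 uM added, 1 hr ambient; Alexa 594 FP and total fluorescence read at 555/632 nm.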
# Tau FP inhib: blocks human tau fibril formation measured by polarization. P10636. K18 P301L tau heparin fibrillization, Alexa594 FP, 6 h. Potency, µM (series often up to 57.7 µM), hits mostly inhibitors. 280,000 compounds, 0.39% hits; further: nearly all actives have a fitted effect of over 55% in size
#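 Human tau K18 […] P301L fragment, 15 uM unlabeled plus 0.24 uM Alexa 594-labeled tau (final), with compound and 20 uM heparin in 100 mM sodium acetate pH 7; 6 hr at 37 C, then Alexa 594 FP read.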
# Hits are given with their value; 0 = inactive; ? = inconclusive; - = no result shown; [ ] = remark or other dose. The list is not random: actives were taken first. Their share in the collection is about 7.3%. The call rests on the fitted dose curve; in most records, active means well fitted curve in the direction sought with a large enough effect; inconclusive means small, poorly fitted or top-dose-only effect, or another doubt; inactive means no such curve, though single readings can be large; an effect the other way counts as inactive or inconclusive.
SMILES,VP16 counter,Tau ThT inhib,RORgamma inh,Tau fluor counter,Tau FP inhib
COC(=O)c1[nH]c2cc(OC)ccc2c1NC(=O)CN1CCN(c2cccc(C)c2)C(C)C1 (configuration not stated),0,?,0,14.1µM[quencher],?
CCCCc1ccc(NC(=O)N[C@@H](C)C(=O)O)cc1,0,0,0,0,0
CCCN(CCc1cccs1)[C@H]1CCc2c(O)cccc2C1,0,-,0,-,-
CCc1ccc(-n2nc(C)c3c(C)cc(=O)n(CC(=O)Nc4ccc(C(C)=O)cc4)c32)cc1,-,0,-,0,0
O=C1c2ccccc2NC(c2ccc(-c3cccc([N+](=O)[O-])c3)o2)N1O (configuration not stated),?,?,?,0,0
CCc1ccc(Nc2nc3ccccc3c(=O)s2)cc1,1.4µM,0,0.89µM,0,0
Cc1cccc(NC(=O)Cn2c(=O)n(CCc3ccccc3)c(=O)c3sc4ccccc4c32)c1,-,0,-,0,0
O=[N+]([O-])c1ccc(Sc2ncccn2)c([N+](=O)[O-])c1,?,13µM,7.9µM,6.3µM[quencher],?
CC(=O)c1cccc(Nc2nc(-c3cccc([N+](=O)[O-])c3)cs2)c1,0[0.365 µM],4µM,0,7.1µM[quencher],0
S=c1nc(C2CC2)n(-c2ccccc2)[nH]1,?,0,7.9µM,0,0
CCOc1ccc(CC(=O)NNC(=S)Nc2ccccc2)cc1Br,0,?,0,0,0
COC(=O)CN1C(=S)N(c2ccc(OC)cc2)C(=O)/C1=C/c1ccc(N2CCOCC2)cc1,0,?,?,0,0
Cc1cc(C)cc(-n2c(SCC(N)=O)nc3c(oc4ccccc43)c2=O)c1,-,0,-,0,0
Cc1ccc(C(=O)N/C(=C/c2ccco2)C(=O)NCC2CCCO2)cc1 (configuration not stated),0,0,0,0,0
O=c1c2cc(Cl)ccc2[nH]c(=S)n1Cc1ccco1,5.62µM,0,2.24µM,0,0
COc1cccc(CN2CC(C(=O)NCCc3ccccc3C(F)(F)F)CCC2=O)c1 (configuration not stated),0,-,0,-,-
c1ccc(-c2ccccc2-c2nc(-c3ccncc3)no2)cc1,?,?,8.91µM,0,0
Oc1ccc(CN2CCN(c3ccccc3)CC2)c2cccnc12,1µM,?,1.26µM,0,0
CC1(C(=O)O)CCC2(C)CCC3(C)C(=CC(=O)C4C5(C)CCC(O)C(C)(C)C5CCC43C)C2C1 (configuration not stated),0,-,0,-,-
O=C(NC(C1CC1)C1CC1)C1CCC(=O)N(CCCN2CCCC2=O)C1 (configuration not stated),0,-,0,-,-
COc1ccc2c(c1)[nH]c1c(N3CCN(Cc4ccc5c(c4)OCO5)CC3)ncnc12,10µM,?,?,15.8µM[quencher],0
Cc1nn(-c2ccccc2)c(OC(=O)c2ccc(F)cc2)c1S(=O)(=O)c1ccccc1,-,0,-,0,0
CCCN1CNC(=S)N(c2ccccc2OCC)C1,?,0,10µM,0,0
COc1cccc(CNS(=O)(=O)c2c(C(=O)N3CCC(C)CC3)c(C)n(C)c2C)c1,-,0,-,0,0
Cc1ccccc1Nc1nc(-c2sc(NC(=O)c3ccco3)nc2C)cs1,0,?,?,?,0
SMILES,VP16 counter,Tau ThT inhib,RORgamma inh,Tau fluor counter,Tau FP inhib
O=C(CCC(=O)OCC(=O)c1ccc(-c2ccccc2)cc1)Nc1cccc2cccnc12,3.98µM,?,1.58µM,0,0
O=C(/C=C/c1ccccc1)NC(=S)Nc1cccnc1,0,0,7.1µM,0,0
O=C(CCCCn1c(=O)c2ccccc2n(Cc2cccc(F)c2)c1=O)NCCc1ccccc1,-,0,-,0,0
CCCCNC(=O)CCC(=O)Nc1ncc(-c2ccc(C)cc2)n1C,4µM,0,2µM,0,0
COc1ccc(Cn2c(O)c(C=Nc3ccccc3C(=O)O)c3ccccc3c2=O)cc1,0,?,?,0,0
CCn1c(C(=O)N2CCC(C(=O)N3CCN(c4cccc(C)c4C)CC3)CC2)cc2sccc21,-,?,-,0,0
CCC(=O)Nc1ccc(NC(=S)NC(=O)/C=C/c2ccccc2)cc1,?,0,13µM,0,0
COc1cccc(CNC(=O)c2cccc(N3CCCS3(=O)=O)c2)c1,-,0,-,0,0
Oc1ccc2ccccc2c1CN1CCN(c2ccccc2)CC1,0,?,0,?,0
COC(=O)C1CN(S(=O)(=O)c2cc(OC)ccc2OC)CCS1 (configuration not stated),0,-,0,-,-
CC1=NN(C(=O)COc2ccccc2C)C(O)(c2ccc(Cl)cc2)C1 (configuration not stated),7.9µM,?,14µM,0,0
CCc1ccc(C(=O)Nc2nc(C)cs2)s1,11.2µM,-,7.08µM,-,-
Cc1cccc(N2C(=S)N=C(Nc3c(C)cccc3C)C23CCOC(C)(C)C3)c1 (configuration not stated),0,0,0,0,0
Cc1cc(C)n(-c2nc3ccccc3nc2Nc2ccc(N(C)C)cc2)n1,-,?,-,18µM[quencher],?
NC(=O)C(c1ccccc1)(c1ccccc1)[C@@H]1CCN(CCc2ccc3c(c2)CCO3)C1,0,-,0,-,-
COc1cc(-c2nc(-c3cccc(Cl)c3)c(-c3ccccc3)[nH]2)cc(OC)c1OC,-,0,-,?,?
CCCCNC(=S)NNC(=O)c1csc(C)c1,0,0,0,0,0
CN1CCc2nc(SCC(=O)Nc3ccc(F)cc3)c(C#N)cc2C1,-,14.1µM,0[0.365 µM],?,0
COCC(=O)Nc1ccc2c(c1)OCC(=O)N2Cc1ccccc1F,0,-,0,-,-
Cc1ccc(-c2c(C(=O)NNC(=S)NCC3CCCO3)csc2C)cc1 (configuration not stated),0,0,?,0,0
Cc1[nH]n(C(N)=S)c(=O)c1N=Nc1ccc(Br)cc1,2µM,-,0.35µM,-,-
COc1ccc(-c2nn(C)c3sc(C(=O)NCc4ccco4)cc23)cc1OC,0,0,0,0,0
O=C1N[C@H](Cc2ccccc2)C(=O)N1Cc1cccc2ccccc12,0,0,0,0,0
CC1C(=O)NN=C1C(=O)N/N=C\C(Br)=C\c1ccccc1 (configuration not stated),1.58µM,0,1.26µM,0,0
CCN(CC)c1ccc(/C=N/NS(=O)(=O)c2cccc([N+](=O)[O-])c2)cc1,0,?,0,?,?
SMILES,VP16 counter,Tau ThT inhib,RORgamma inh,Tau fluor counter,Tau FP inhib
CC(C)(C)C(=O)Nc1ccc(NC(=O)c2ccco2)nc1,0.562µM,-,0.199µM,-,-
CCCNC(=S)NCc1ccc(Cl)cc1,0,0,10µM,0,0
CC1=NN(C(=O)c2ccccc2)C(O)(c2ccc(Br)cc2)C1 (configuration not stated),?,?,7.94µM,0,0
Nc1ccc(C2=Nc3cccc4cccc(c34)N2)cc1,?,0,0[10 µM],0,0
Cc1ccc(NC(=O)CS(=O)CC(=O)NC23CC4CC(CC(C4)C2)C3)cc1 (configuration not stated),0,-,0,-,-
Cc1cc(=O)n2nc(N3CCCC3C(=O)Nc3cccc(F)c3)sc2n1 (configuration not stated),0,-,0,-,-
CC1CCN(S(=O)(=O)c2ccc3nc(Nc4cccc(C(F)(F)F)c4)ccc3c2)CC1,-,?,-,?,28µM
Oc1oc(-c2cccc3ccccc23)nc1/C=N/c1nccs1,13µM,0,8.9µM,0,0
Cc1nn(-c2ccc(F)cc2)c(Cl)c1/C=N/NC(=O)c1cccs1,0,0,?,0,0
O=C(NCCN1CCOCC1)C1(C(F)(F)F)C/C(=C\CCO)CCCO1 (configuration not stated),0,-,0,-,-
CCN(CC)CCNC(=S)NC(=O)c1cn(-c2ccccc2)nc1-c1ccc(OC)cc1,13µM,0,7.1µM,?,?
CC(C)(C)C(=O)Nc1ccc(/C=C/C(=O)c2ccco2)cc1,0,-,10µM,-,-
